The supplement of paper PMC10849652
Targets with a hit are over-represented here; the source holds about 8,800 in all. About 0.5% of all pairs of compound and target were hits. Values without a mark were called inactive.

Tests used:
Test in all cases: log2 fold change, soluble protein after heating vs DMSO (PISA); higher = thermal stabilisation; K562 lysate, 10 uM; active = over 0.2 and 3.5 SD of the protein, either way, in both replicates (recomputed)
vemurafenib = compound: CCCS(=O)(=O)Nc1ccc(F)c(C(=O)c2c[nH]c3ncc(-c4ccc(Cl)cc4)cc23)c1F [vemurafenib]
Outline: (§1)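 A 30 min treatment with 10 μM compound was applied to crude K562 extract at 1 mg/mL protein in PBS pH 7.4 with 1 mM MgCl2. Heating for 3 min spanned 48°C-58°C, after which aliquots were pooled, adjusted to 0.5% NP-40 at 4°C and spun at 21,000xg for 90 min. TMTpro 16plex LC-MS/MS of the supernatant, with channel sums equalised, gave values recorded as log-two fold change in thermal stability against solvent controls, from duplicates.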

[1] = compound: CCCS(=O)(=O)Nc1ccc(F)c(C(=O)c2c[nH]c3ncc(Cl)cc23)c1F
Outline: as §1

barasertib = compound: CCN(CCCOc1ccc2c(Nc3cc(CC(=O)Nc4cccc(F)c4)[nH]n3)ncnc2c1)CCOP(=O)(O)O [barasertib]
Outline: as §1

[2] = compound: CC[C@@H]1C(=O)N(C)c2cnc(Nc3ccc(C(=O)NC4CCN(C)CC4)cc3OC)nc2N1C1CCCC1
Outline: as §1

volasertib = compound: CC[C@@H]1C(=O)N(C)c2cnc(Nc3ccc(C(=O)N[C@H]4CC[C@H](N5CCN(CC6CC6)CC5)CC4)cc3OC)nc2N1C(C)C [volasertib]
Outline: as §1

[3] = compound: CCn1c(C(=O)N(C2CC2)C2CC2)cc2c3c(ncn3C)c(Nc3cc(C)n(C)n3)nc21
Outline: as §1

[4] = compound: CCn1cc(-c2ccnc3[nH]c(-c4cccc(CN(C)C)c4)cc23)c(-c2ccc(NC(=O)N(C)C)cc2)n1
Outline: as §1

[5] = compound: CN1CCC(CNc2ccc3ncc(-c4cccc(OC(F)(F)F)c4)n3n2)CC1
Outline: as §1

saracatinib = compound: CN1CCN(CCOc2cc(OC3CCOCC3)c3c(Nc4c(Cl)ccc5c4OCO5)ncnc3c2)CC1 [saracatinib]
Outline: as §1

sotrastaurin = compound: CN1CCN(c2nc(C3=C(c4c[nH]c5ccccc45)C(=O)NC3=O)c3ccccc3n2)CC1 [sotrastaurin]
Outline: as §1

alvocidib = compound: CN1CC[C@H](c2c(O)cc(O)c3c(=O)cc(-c4ccccc4Cl)oc23)[C@H](O)C1 [alvocidib]
Outline: as §1

Tubastatin A = compound: CN1CCc2c(c3ccccc3n2Cc2ccc(C(=O)NO)cc2)C1 [Tubastatin A]
Outline: as §1

[6] = compound: CNC(=O)C1=CC=CC=C1NC2=NC(=NC=C2Cl)NC3=C(C=C(C=C3)N4CCOCC4)OC
Outline: as §1

defactinib = compound: CNC(=O)c1ccc(Nc2ncc(C(F)(F)F)c(NCc3nccnc3N(C)S(C)(=O)=O)n2)cc1 [defactinib]
Outline: as §1

[7] = compound: CNc1nc(-c2ccc3c(N)n[nH]c3c2)cc(N2C[C@@H](C(=O)NC3CCCCC3)CC[C@H]2C)n1
Outline: as §1

encorafenib = compound: COC(=O)N[C@@H](C)CNc1nccc(-c2cn(C(C)C)nc2-c2cc(Cl)cc(NS(C)(=O)=O)c2F)n1 [encorafenib]
Outline: as §1

[8] = compound: COC(=O)[C@H](CCSC)NC(=O)C1=C(C=C(C=C1)NC[C@H](CS)N)C2=CC=CC=C2
Outline: as §1

alisertib = compound: COc1cc(Nc2ncc3c(n2)-c2ccc(Cl)cc2C(c2c(F)cccc2OC)=NC3)ccc1C(=O)O [alisertib]
Outline: as §1

[9] = compound: COc1cc2nc(-c3cc(F)ccc3O)nc(N[C@@H]3CNC[C@H]3C(C)(C)O)c2cc1OC
Outline: as §1

gefitinib = compound: COc1cc2ncnc(Nc3ccc(F)c(Cl)c3)c2cc1OCCCN1CCOCC1 [gefitinib]
Outline: as §1

Chain of UniProt Q16539 (Q16539 whole entry, looked up): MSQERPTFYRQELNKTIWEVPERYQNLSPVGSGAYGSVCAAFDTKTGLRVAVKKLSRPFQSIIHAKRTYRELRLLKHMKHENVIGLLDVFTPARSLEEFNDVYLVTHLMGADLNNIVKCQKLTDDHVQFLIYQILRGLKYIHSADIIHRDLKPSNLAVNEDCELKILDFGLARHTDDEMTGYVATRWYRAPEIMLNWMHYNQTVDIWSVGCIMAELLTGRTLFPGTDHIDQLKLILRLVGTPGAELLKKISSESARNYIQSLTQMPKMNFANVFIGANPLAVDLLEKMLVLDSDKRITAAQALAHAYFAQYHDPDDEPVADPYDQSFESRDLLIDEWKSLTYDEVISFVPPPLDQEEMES
Chain of UniProt Q13015 (Q13015 whole entry, looked up): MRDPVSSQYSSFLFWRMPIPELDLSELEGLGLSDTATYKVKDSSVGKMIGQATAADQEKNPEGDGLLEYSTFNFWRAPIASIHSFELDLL
Chain of UniProt Q96T76 (Q96T76 whole entry, looked up): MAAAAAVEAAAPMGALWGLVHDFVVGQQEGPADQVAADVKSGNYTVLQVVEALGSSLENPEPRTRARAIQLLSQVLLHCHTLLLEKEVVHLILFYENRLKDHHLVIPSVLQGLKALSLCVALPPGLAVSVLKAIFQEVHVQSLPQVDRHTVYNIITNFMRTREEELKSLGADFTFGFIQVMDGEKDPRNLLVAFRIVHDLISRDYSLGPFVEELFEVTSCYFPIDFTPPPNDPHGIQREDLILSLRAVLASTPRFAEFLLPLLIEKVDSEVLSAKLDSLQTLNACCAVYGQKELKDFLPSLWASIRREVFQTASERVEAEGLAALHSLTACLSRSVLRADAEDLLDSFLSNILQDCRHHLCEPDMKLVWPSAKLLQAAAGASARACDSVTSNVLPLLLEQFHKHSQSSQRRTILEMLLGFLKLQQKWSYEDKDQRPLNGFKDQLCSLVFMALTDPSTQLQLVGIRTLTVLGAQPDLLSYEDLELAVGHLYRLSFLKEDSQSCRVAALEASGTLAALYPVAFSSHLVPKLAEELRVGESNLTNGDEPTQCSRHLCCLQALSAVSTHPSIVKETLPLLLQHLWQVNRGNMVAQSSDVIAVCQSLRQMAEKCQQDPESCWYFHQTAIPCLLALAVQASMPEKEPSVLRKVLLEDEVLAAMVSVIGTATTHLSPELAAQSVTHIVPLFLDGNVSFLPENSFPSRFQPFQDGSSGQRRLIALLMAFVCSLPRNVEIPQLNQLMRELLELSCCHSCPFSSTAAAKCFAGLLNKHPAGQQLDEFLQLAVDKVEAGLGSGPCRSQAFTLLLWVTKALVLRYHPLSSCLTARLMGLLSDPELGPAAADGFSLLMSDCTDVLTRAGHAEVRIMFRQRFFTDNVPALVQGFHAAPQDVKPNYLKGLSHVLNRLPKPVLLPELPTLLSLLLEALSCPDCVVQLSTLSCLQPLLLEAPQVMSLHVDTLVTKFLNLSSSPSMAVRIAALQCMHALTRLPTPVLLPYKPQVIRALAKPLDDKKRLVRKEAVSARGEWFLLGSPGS
Chain of UniProt Q8NF37 (Q8NF37 whole entry, looked up): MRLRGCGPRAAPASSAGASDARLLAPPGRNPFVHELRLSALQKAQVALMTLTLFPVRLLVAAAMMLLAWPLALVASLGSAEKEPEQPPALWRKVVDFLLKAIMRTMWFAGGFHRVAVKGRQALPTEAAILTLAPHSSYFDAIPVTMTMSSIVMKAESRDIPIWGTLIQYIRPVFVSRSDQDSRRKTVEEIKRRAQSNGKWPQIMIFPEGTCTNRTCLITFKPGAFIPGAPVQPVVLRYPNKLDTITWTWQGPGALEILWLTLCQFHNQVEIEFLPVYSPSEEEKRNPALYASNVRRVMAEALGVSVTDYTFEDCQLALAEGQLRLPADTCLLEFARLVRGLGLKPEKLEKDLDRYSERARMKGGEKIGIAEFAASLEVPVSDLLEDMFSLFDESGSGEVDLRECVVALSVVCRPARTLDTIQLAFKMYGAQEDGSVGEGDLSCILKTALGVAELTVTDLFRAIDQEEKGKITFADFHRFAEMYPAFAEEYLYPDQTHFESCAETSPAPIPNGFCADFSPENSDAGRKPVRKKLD
Chain of UniProt Q2VIQ3 (Q2VIQ3 whole entry, looked up): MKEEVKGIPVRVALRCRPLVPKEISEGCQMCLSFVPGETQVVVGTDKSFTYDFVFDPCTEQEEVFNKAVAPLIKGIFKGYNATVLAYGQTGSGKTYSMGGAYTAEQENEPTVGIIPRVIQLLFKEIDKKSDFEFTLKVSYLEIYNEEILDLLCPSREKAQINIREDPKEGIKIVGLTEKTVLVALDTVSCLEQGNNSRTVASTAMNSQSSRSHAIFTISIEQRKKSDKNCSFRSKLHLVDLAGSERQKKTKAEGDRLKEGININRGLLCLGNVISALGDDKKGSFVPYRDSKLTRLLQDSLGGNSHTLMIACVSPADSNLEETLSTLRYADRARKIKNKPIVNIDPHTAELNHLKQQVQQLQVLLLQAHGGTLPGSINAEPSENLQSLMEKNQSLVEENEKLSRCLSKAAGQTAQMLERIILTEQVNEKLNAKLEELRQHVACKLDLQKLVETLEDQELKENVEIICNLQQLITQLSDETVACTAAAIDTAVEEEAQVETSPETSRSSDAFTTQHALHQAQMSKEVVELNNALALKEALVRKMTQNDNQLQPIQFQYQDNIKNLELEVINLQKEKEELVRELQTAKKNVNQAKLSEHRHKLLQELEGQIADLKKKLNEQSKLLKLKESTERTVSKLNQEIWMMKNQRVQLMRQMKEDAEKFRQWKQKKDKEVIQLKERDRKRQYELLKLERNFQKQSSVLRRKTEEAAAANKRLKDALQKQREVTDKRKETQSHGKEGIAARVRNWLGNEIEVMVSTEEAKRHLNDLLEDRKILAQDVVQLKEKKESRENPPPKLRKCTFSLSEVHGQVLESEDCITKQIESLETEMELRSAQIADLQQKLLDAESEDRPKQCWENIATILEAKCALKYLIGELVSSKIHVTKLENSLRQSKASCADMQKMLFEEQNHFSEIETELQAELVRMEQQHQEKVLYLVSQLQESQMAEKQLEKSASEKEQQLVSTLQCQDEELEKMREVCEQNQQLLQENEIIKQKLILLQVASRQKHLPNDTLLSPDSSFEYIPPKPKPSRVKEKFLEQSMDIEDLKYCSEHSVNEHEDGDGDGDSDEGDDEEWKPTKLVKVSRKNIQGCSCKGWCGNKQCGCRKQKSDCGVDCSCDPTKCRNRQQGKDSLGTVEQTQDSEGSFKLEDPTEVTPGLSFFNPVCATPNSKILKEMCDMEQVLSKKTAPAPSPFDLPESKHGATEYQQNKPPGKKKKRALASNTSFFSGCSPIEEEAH
Chain of UniProt Q9GZY8 (Q9GZY8 whole entry, looked up): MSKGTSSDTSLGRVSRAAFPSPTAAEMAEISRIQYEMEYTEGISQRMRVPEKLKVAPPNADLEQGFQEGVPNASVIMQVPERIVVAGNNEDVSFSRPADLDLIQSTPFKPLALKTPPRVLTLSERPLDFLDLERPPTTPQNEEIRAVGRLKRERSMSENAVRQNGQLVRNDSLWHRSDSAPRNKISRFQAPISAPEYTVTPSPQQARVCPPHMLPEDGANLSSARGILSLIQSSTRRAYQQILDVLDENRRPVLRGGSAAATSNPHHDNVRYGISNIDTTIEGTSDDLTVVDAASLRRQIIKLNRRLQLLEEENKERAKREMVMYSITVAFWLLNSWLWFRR
Chain of UniProt Q9BQ69 (Q9BQ69 whole entry, looked up): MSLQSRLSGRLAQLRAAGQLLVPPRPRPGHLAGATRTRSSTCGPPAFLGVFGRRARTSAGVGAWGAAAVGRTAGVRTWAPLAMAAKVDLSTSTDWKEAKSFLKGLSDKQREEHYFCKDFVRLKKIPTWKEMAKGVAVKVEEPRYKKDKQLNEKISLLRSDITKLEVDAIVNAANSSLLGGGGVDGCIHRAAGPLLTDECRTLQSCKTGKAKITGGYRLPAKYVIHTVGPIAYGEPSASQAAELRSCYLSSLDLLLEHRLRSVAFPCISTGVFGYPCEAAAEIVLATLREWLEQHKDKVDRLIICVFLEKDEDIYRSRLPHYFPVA
Chain of UniProt P49137 (P49137 whole entry, looked up): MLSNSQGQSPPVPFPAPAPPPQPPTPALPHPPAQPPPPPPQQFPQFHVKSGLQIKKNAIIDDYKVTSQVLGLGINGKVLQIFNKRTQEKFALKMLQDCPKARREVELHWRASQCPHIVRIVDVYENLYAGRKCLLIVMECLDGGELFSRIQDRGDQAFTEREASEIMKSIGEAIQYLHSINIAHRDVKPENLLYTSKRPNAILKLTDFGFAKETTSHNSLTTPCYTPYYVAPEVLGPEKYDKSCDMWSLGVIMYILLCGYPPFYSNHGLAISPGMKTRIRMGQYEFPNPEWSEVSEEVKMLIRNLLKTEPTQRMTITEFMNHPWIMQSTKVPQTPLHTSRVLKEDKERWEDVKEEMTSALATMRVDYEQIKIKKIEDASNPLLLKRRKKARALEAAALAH
Chain of UniProt Q9BTT4 (Q9BTT4 whole entry, looked up): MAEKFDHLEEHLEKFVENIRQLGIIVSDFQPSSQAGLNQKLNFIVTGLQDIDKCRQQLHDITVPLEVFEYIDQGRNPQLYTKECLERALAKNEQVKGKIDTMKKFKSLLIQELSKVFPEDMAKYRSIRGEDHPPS
Chain of UniProt P28838 (P28838 whole entry, looked up): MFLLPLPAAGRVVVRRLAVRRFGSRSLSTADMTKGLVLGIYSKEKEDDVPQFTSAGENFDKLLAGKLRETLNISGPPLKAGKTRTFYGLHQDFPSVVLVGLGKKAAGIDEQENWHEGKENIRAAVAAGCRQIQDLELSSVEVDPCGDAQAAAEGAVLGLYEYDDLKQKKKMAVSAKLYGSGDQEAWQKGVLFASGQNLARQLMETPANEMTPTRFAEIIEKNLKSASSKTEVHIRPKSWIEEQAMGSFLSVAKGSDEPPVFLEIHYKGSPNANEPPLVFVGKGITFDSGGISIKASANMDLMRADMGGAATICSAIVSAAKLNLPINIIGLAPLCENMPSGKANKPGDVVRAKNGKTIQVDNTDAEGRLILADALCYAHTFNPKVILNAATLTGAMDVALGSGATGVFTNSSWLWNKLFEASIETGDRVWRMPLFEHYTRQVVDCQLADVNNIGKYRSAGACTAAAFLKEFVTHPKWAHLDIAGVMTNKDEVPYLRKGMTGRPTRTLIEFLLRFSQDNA

Row | Target | log2 fold change (vemurafenib) | log2 fold change [1] | log2 fold change (barasertib) | log2 fold change [2] | log2 fold change (volasertib) | log2 fold change [3] | log2 fold change [4] | log2 fold change [5] | log2 fold change (saracatinib) | log2 fold change (sotrastaurin) | log2 fold change (alvocidib) | log2 fold change (Tubastatin A) | log2 fold change [6] | log2 fold change (defactinib) | log2 fold change [7] | log2 fold change (encorafenib) | log2 fold change [8] | log2 fold change (alisertib) | log2 fold change [9] | log2 fold change (gefitinib)
1 | MACROD1 (UniProt Q9BQ69) | 0.016 | 0.043 | -0.002 | 0.033 | -0.015 | -0.012 | -0.043 | -0.014 | 0.008 | 0.002 | 0.12 | -0.104 | 0.012 | 0.039 | 0.015 | 0.029 | -0.074 | -0.037 | -0.001 | 0.033
2 | MAP2K5 (UniProt Q13163) | 0.207 | 0.302 | 0.019 | -0.148 | -0.311 | -0.144 | 0.15 | -0.029 | -0.079 | 0.014 | 0.067 | -0.033 | 0.086 | -0.026 | 0.329 | 0.149 | -0.15 | -0.016 | 0.054 | 0.155
3 | MAPK14 isoform 2 (UniProt Q16539) | 0.189 | 0.046 | 0.079 | -0.076 | -0.078 | 0.003 | 0.303 | -0.101 | 0.192 | -0.029 | 0.154 | -0.121 | 0.299 | 0.01 | -0.041 | 0.454 | 0.257 | -0.065 | -0.004 | 0.144
4 | MFF isoform 2 (UniProt Q9GZY8) | 0.019 | 0.027 | 0.027 | 0.032 | -0.014 | 0.035 | -0.234 (active) | 0.036 | 0.011 | -0.044 | -0.046 | -0.038 | -0.052 | 0.027 | 0.024 | 0.068 | -0.113 | 0.042 | -0.075 | 0.048
5 | KNSTRN (UniProt Q9Y448) | -0.012 | 0.021 | 0.022 | 0.01 | 0.004 | 0.086 | 0.063 | -0.095 | 0.009 | -0.03 | 0.001 | -0.062 | 0.038 | -0.029 | 0.053 | 0.074 | -0.264 (active) | 0.043 | -0.016 | -0.022
6 | LPCAT1 (UniProt Q8NF37) | -0.009 | 0.07 | 0.012 | 0.037 | 0.097 | -0.072 | -0.39 (active) | 0.099 | 0.079 | 0.032 | -0.117 | 0.117 | 0.067 | 0.045 | 0.097 | 0.037 | -0.063 | 0.07 | -0.01 | -0.009
7 | MMS19 isoform 8 (UniProt Q96T76) | 0.064 | 0.006 | 0.029 | -0.061 | -0.114 | 0.002 | -0.005 | -0.051 | 0 | 0.026 | 0.008 | -0.144 | 0 | -0.027 | 0.007 | 0.014 | 0.128 | 0.002 | 0.001 | -0.022
8 | MORC3 (UniProt Q14149) | 0.025 | 0.01 | 0.019 | -0.03 | -0.077 | 0.007 | -0.007 | -0.055 | 0.004 | 0.006 | -0.015 | -0.098 | 0.017 | 0.018 | -0.028 | 0.007 | 0.038 | -0.003 | 0.021 | -0.01
9 | MED16 (UniProt Q9Y2X0) | -0.059 | 0.008 | -0.113 | -0.04 | -0.036 | 0.056 | 0.177 | -0.189 | -0.014 | -0.018 | 0.01 | -0.093 | 0.02 | -0.014 | 0.004 | -0.011 | 0.038 | -0.015 | -0.004 | 0.019
10 | LAP3 (UniProt P28838) | 0.107 | 0.024 | -0.002 | 0.195 | 0.054 | -0.095 | -0.495 (active) | 0.36 (active) | 0.082 | 0.042 | -0.249 | 0.082 | 0.069 | -0.063 | 0.191 | 0.006 | 0.004 | -0.02 | 0.038 | -0.004
11 | KIF4B (UniProt Q2VIQ3) | -0.026 | 0.047 | -0.015 | -0.102 | -0.003 | 0.009 | 0.007 | -0.073 | -0.002 | -0.01 | -0.01 | -0.207 (active) | 0.024 | 0.008 | -0.039 | 0.034 | 0.146 | -0.018 | -0.006 | -0.018
12 | MED10 (UniProt Q9BTT4) | 0.037 | 0 | 0.08 | 0.133 | 0.066 | -0.009 | 0.107 | -0.059 | 0.077 | -0.015 | 0.038 | 0.041 | 0.042 | 0.068 | 0.045 | 0.11 | -0.185 | 0.082 | -0.03 | -0.045
13 | MITD1 (UniProt Q8WV92) | 0.044 | 0.001 | 0.057 | 0.013 | -0.07 | -0.031 | -0.269 | -0.163 | 0.024 | 0.039 | 0.021 | 0.046 | 0.044 | -0.038 | -0.026 | -0.04 | 0.143 | 0.041 | 0.018 | 0.022
14 | KMT2A isoform 3 (UniProt Q03164) | 0.044 | -0.033 | 0.042 | -0.035 | -0.054 | -0.058 | -0.093 | -0.01 | -0.069 | 0.034 | -0.073 | 0.011 | -0.07 | -0.054 | -0.069 | -0.118 | -0.037 | -0.371 | 0.061 | -0.172
15 | MLLT11 (UniProt Q13015) | -0.054 | -0.048 | 0.143 | -0.199 | 0.1 | 0.05 | -0.01 | -0.049 | 0.118 | -0.04 | 0.056 | -0.052 | 0.108 | 0.086 | -0.019 | 0.138 | 0.099 | 0.115 | 0.067 | 0.023
16 | MAPKAPK2 (UniProt P49137) | 0.011 | -0.043 | 0 | -0.015 | -0.032 | 0.009 | -0.032 | 0.002 | -0.037 | -0.015 | 0.069 | -0.078 | 0.077 | -0.059 | 0.025 | -0.026 | 0.046 | -0.023 | 0.114 | -0.013
